# Reference: the supplement of paper PMC12282887
# ± gives the standard deviation of the averaged measurements.
# Test system: E. coli BW25113 marRABp lux reporter
# Test: promoter activity interaction Z-score (Lux/OD deviation from empty-vector control); higher = stronger promoter induction by the compound
# Description: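 E. coli BW25113 (wild type or ΔmarA/ΔsoxS/Δrob) carrying pTU175 luxCDABE promoter reporters was grown in LB in 384-well plates at 37°C with each of 94 compounds at 4 two-fold concentrations, in biological duplicates. Luminescence and OD600 were read every 30 min for 12 h and integrated as AUC over 8 h (0-8 h WT, 1-9 h mutants). Lux AUC was divided by OD AUC; the interaction score is the residual of a Huber robust fit of each promoter against the empty-vector control, then Z-transformed per promoter.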
smiles,measurement,setting,value
COc1cccc2c1C(=O)c1c(O)c3c(c(O)c1C2=O)C[C@@](O)(C(=O)CO)C[C@@H]3O[C@H]1C[C@H](N)[C@H](O)[C@H](C)O1 [Doxorubicin],promoter activity interaction Z-score,"0.29 µg/ml, genetic background: wild type",0.237 ± 0.34
same,promoter activity interaction Z-score,"0.29 µg/ml, genetic background: ΔmarA",-0.264 ± 0.2
same,promoter activity interaction Z-score,"0.29 µg/ml, genetic background: Δrob",-0.254 ± 0.1
same,promoter activity interaction Z-score,"0.29 µg/ml, genetic background: ΔsoxS",0.0277 ± 0.11
same,promoter activity interaction Z-score,"0.58 µg/ml, genetic background: wild type",-0.0763 ± 0.21
same,promoter activity interaction Z-score,"0.58 µg/ml, genetic background: ΔmarA",0.0102 ± 0.26
same,promoter activity interaction Z-score,"0.58 µg/ml, genetic background: Δrob",-0.188 ± 0.032
same,promoter activity interaction Z-score,"0.58 µg/ml, genetic background: ΔsoxS",0.0987 ± 0.23
same,promoter activity interaction Z-score,"1.2 µg/ml, genetic background: wild type",0.0323 ± 0.31
same,promoter activity interaction Z-score,"1.2 µg/ml, genetic background: ΔmarA",-0.148 ± 0.1
same,promoter activity interaction Z-score,"1.2 µg/ml, genetic background: Δrob",-0.236 ± 0.064
same,promoter activity interaction Z-score,"1.2 µg/ml, genetic background: ΔsoxS",0.0249 ± 0.092
same,promoter activity interaction Z-score,"2.3 µg/ml, genetic background: wild type",-0.0695 ± 0.11
same,promoter activity interaction Z-score,"2.3 µg/ml, genetic background: ΔmarA",-0.158 ± 0.16
same,promoter activity interaction Z-score,"2.3 µg/ml, genetic background: Δrob",-0.24 ± 0.021
same,promoter activity interaction Z-score,"2.3 µg/ml, genetic background: ΔsoxS",-0.0671 ± 0.12
COc1cc(NS(=O)(=O)c2ccc(N)cc2)ncn1 [Sulfamonomethoxine],promoter activity interaction Z-score,"7 µg/ml, genetic background: wild type",0.165 ± 0.29
same,promoter activity interaction Z-score,"7 µg/ml, genetic background: ΔmarA",0.199 ± 0.22
same,promoter activity interaction Z-score,"7 µg/ml, genetic background: Δrob",0.0754 ± 0.022
same,promoter activity interaction Z-score,"7 µg/ml, genetic background: ΔsoxS",-0.0457 ± 0.27
same,promoter activity interaction Z-score,"14 µg/ml, genetic background: wild type",0.419 ± 0.21
same,promoter activity interaction Z-score,"14 µg/ml, genetic background: ΔmarA",0.246 ± 0.58
same,promoter activity interaction Z-score,"14 µg/ml, genetic background: Δrob",-0.0243 ± 0.36
same,promoter activity interaction Z-score,"14 µg/ml, genetic background: ΔsoxS",-0.0217 ± 0.15
same,promoter activity interaction Z-score,"28 µg/ml, genetic background: wild type",0.52 ± 0.32
same,promoter activity interaction Z-score,"28 µg/ml, genetic background: ΔmarA",0.729 ± 0.45
same,promoter activity interaction Z-score,"28 µg/ml, genetic background: Δrob",0.602 ± 0.038
same,promoter activity interaction Z-score,"28 µg/ml, genetic background: ΔsoxS",0.101 ± 0.14
same,promoter activity interaction Z-score,"56.1 µg/ml, genetic background: wild type",1.09 ± 0.8
same,promoter activity interaction Z-score,"56.1 µg/ml, genetic background: ΔmarA",1.14 ± 0.16
same,promoter activity interaction Z-score,"56.1 µg/ml, genetic background: Δrob",1.18 ± 0.4
same,promoter activity interaction Z-score,"56.1 µg/ml, genetic background: ΔsoxS",1.04 ± 0.46
COc1ccc2[nH]c([S+]([O-])Cc3ncc(C)c(OC)c3C)nc2c1 (stereo not drawn) [Omeprazole],promoter activity interaction Z-score,"21.6 µg/ml, genetic background: wild type",-0.572 ± 0.095
same,promoter activity interaction Z-score,"21.6 µg/ml, genetic background: ΔmarA",-0.27 ± 0.18
same,promoter activity interaction Z-score,"21.6 µg/ml, genetic background: Δrob",-0.128 ± 0.18
same,promoter activity interaction Z-score,"21.6 µg/ml, genetic background: ΔsoxS",-0.226 ± 0.23
same,promoter activity interaction Z-score,"43.2 µg/ml, genetic background: wild type",-0.301 ± 0.098
same,promoter activity interaction Z-score,"43.2 µg/ml, genetic background: ΔmarA",-0.0417 ± 0.55
same,promoter activity interaction Z-score,"43.2 µg/ml, genetic background: Δrob",-0.0764 ± 0.16
same,promoter activity interaction Z-score,"43.2 µg/ml, genetic background: ΔsoxS",-0.0512 ± 0.083
same,promoter activity interaction Z-score,"86.4 µg/ml, genetic background: wild type",-0.582 ± 0.15
same,promoter activity interaction Z-score,"86.4 µg/ml, genetic background: ΔmarA",-0.305 ± 0.32
same,promoter activity interaction Z-score,"86.4 µg/ml, genetic background: Δrob",-0.229 ± 0.12
same,promoter activity interaction Z-score,"86.4 µg/ml, genetic background: ΔsoxS",-0.22 ± 0.21
same,promoter activity interaction Z-score,"172.7 µg/ml, genetic background: wild type",-0.5175 ± 0.0031
same,promoter activity interaction Z-score,"172.7 µg/ml, genetic background: ΔmarA",-0.6 ± 0.24
same,promoter activity interaction Z-score,"172.7 µg/ml, genetic background: Δrob",-0.408 ± 0.15
same,promoter activity interaction Z-score,"172.7 µg/ml, genetic background: ΔsoxS",-0.421 ± 0.089
